Inconclusive results are not listed. Activity calls are given as the source filed them. The call rests on the fitted dose curve; in most records, active means well fitted inhibition curve with a large enough effect; inconclusive means small, poorly fitted or top-dose-only effect; inactive means no such curve, though single readings can be large or run the other way.
The compounds below were run against Protein phosphatase 1D (Homo sapiens) (UniProt O15297) (assay: RapidFire Mass Spectrometry qHTS Assay for Modulators of WT P53-Induced Phosphatase 1 (WIP1) (AID 1347424;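 further: amount of dephosphorylated VEPPL-S-QETFS peptide product formed by WIP1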)). Settings: WIP1 dephosphorylation of phosphopeptide, RapidFire MS; series mostly up to 63 µM.
In short: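 10 nM WIP1 + cpd, 1 h RT; + 2 uM VEPPL-pS-QETFS, 5 min RT; stop 0.5% formic acid; labelled product standard 1 uM; RapidFire MS. Buffer 50 mM Tris pH 7.5, 30 mM MgCl2, 1 mM TCEP.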

Protein phosphatase 1D (Homo sapiens), sequence (O15297 whole entry, looked up): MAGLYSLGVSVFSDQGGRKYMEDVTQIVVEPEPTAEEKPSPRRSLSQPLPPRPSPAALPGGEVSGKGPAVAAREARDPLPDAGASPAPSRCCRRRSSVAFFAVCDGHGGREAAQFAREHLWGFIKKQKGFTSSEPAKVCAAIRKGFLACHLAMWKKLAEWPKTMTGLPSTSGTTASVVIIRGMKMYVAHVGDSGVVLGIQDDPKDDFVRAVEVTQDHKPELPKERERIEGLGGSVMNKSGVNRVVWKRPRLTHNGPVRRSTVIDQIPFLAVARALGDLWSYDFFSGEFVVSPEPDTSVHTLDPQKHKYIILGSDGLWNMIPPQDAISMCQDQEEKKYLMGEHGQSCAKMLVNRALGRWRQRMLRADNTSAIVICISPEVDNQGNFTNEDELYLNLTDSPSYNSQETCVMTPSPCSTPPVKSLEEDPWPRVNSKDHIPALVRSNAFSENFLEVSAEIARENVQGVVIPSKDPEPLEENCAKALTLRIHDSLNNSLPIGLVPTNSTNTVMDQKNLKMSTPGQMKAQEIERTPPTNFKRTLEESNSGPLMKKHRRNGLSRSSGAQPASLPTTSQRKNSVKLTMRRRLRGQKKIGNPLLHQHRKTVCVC

| SMILES | outcome |
| --- | --- |
| CC(=O)Oc1c(C)c(C)c2c(c1C)CC[C@@](C)(CCC[C@H](C)CCC[C@H](C)CCCC(C)C)O2 | inactive |
| O=C(O)[C@@H]1CSCN1 | inactive |
| NS(=O)(=O)c1cc2c(cc1C(F)(F)F)NC(Cc1ccccc1)NS2(=O)=O (stereo not drawn) | inactive |
| COc1cc2[nH]c(=O)[nH]c(=O)c2cc1OC | inactive |
| Nc1ccc(S(=O)(=O)Nc2ccccc2)cc1 | inactive |
| Oc1cn2c(n1)Nc1ccc(Cl)c(Cl)c1C2 | inactive |
| CC1(C)S[C@@H]2[C@H](NC(=O)Cc3ccccc3)C(=O)N2[C@H]1C(=O)O (tested in a mixture with another compound) | inactive |
| CCN(CC)CCNC(C(=O)OCCC(C)C)c1ccccc1 (stereo not drawn) | inactive |
| Cc1cc2nc3c(=O)[nH]c(=O)nc-3n(C[C@H](O)[C@H](O)[C@H](O)CO)c2cc1C | inactive |
| c1ccc(CN(CC2=NCCN2)c2ccccc2)cc1 | inactive |
| Cc1cccc(Nc2cc(Cl)nc(SCC(=O)O)n2)c1C | inactive |
| O=c1cc[nH]c(=O)[nH]1 | inactive |
| CCN(CC)C(=O)Nc1ccc(OCC(O)CNC(C)(C)C)c(C(C)=O)c1 (stereo not drawn) | inactive |
| O=C(Oc1ccccc1C(=O)O)c1ccccc1O | inactive |
| CCCCOC(=O)c1ccc(O)cc1 | inactive |
| C[C@@H]1C[C@H]2[C@@H]3C[C@H](F)C4=CC(=O)C=C[C@]4(C)[C@@]3(F)[C@@H](O)C[C@]2(C)[C@@]1(O)C(=O)CO | inactive |
| O=C1Nc2ccc(Cl)cc2[C@@](C#CC2CC2)(C(F)(F)F)O1 | inactive |
| CC(O)COc1ccccc1 (stereo not drawn) | inactive |
